# From PubChem BioAssay (EPA / NIEHS)
# Records with an inconclusive call do not appear. Active and inactive are the calls of the source. The calls were made as follows, unless noted: active = hit-call score of the fitted dose curve at least 0.9, where 1 is the maximum; inconclusive = response in the unintended direction; inactive = score below 0.9.
# Assays:
# [1] = molecular target: bovine Estrogen Receptor (ER), ESR1 (gene 407238) (UniProt P49884); experiment: NVS_NR_bER: NovaScreen (NVS) Nuclear Receptor Binding Assay for bovine Estrogen Receptor (ER) (AID 2283345);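 also: actives lower the bound radioligand count which means they displace the ER ligand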
# How it was run: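 Cell-free radioligand binding with receptor from bovine uterine membranes, read by scintillation counting 18 h after dosing. Loss of specific binding was scored against DMSO; primary screen at 25 uM in duplicate, actives then run as concentration series.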
# [2] = molecular target: Estrogen receptor (Homo sapiens) (UniProt P03372); experiment: NVS_NR_hER: NovaScreen (NVS) Nuclear Receptor Binding Assay for human Estrogen Receptor (ER) (AID 2283348)
# How it was run: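 Cell-free radioligand binding with protein extracted from MCF7 cells; scintillation counting 18 hours after dosing. Loss of signal versus DMSO baseline read as displacement; primary single-concentration screen at 25 uM in duplicate, actives retested in concentration series.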
# [3] = molecular target: mouse Estrogen Receptor alpha (Era), Esr1 (gene 13982) (UniProt P19785); experiment: NVS_NR_mERa: NovaScreen (NVS) Nuclear Receptor Binding Assay for mouse Estrogen Receptor alpha (Era) (AID 2283378);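 also: hit means loss of bound radioligand signal relative to DMSO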
# How it was run: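 Filter scintillation counts of bound radioligand, measured 18 h post-dose, gave the readout; decreased signal relative to DMSO controls indicated displacement from mouse Era. Primary screen ran in duplicate at 25 uM; active chemicals were retested across concentrations.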
# [4] = TOX21_p53_BLA_p3_viability: Viability Assessment in the Tox21 HCT-116 p53 Agonism Beta-lactamase Assay, Phase 3 (AID 2283593);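 also: cells exposed to compound for 16 h before reading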
# How it was run: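 HCT-116 cells (4000/well) rested 5 h at 37C, then got DMSO compounds by pin tool (217-fold dilution) for 16 h at 37C, 5% CO2. After the bla read, CellTiter-Glo was added and luminescence read at 30 min, room temperature.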
# [5] = molecular target: Cellular tumor antigen p53 (Homo sapiens) (UniProt P04637); experiment: TOX21_p53_BLA_p3_ratio: Tox21 HCT-116 p53 Agonism Beta-lactamase Assay, Ratio, Phase 3 (AID 2283596)
# How it was run: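 HCT116 p53-bla cells (4000/well) given compound in DMSO (217-fold dilution) after 5 h, incubated 16 h at 37C. CCF4-AM substrate 2 h at room temperature; 460/530 nm emission ratio, gain fitted against DMSO.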
# [6] = molecular target: Cellular tumor antigen p53 (Homo sapiens) (UniProt P04637); experiment: TOX21_p53_BLA_p5_ratio: Tox21 HCT-116 p53 Agonism Beta-lactamase Assay, Ratio, Phase 5 (AID 2283599)
# How it was run: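 HCT-116 cells carrying a p53-inducible beta-lactamase reporter were seeded at 4000 cells/well and dosed after 5 h with compound in DMSO (217-fold dilution). After 16 h at 37C, CCF4-AM substrate was added for 2 h, and the 460/530 nm emission ratio was scored as gain-of-signal versus DMSO.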
# [7] = TOX21_p53_BLA_p5_viability: Viability Assessment in the Tox21 HCT-116 p53 Agonism Beta-lactamase Assay, Phase 5 (AID 2283600)
# How it was run: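 Compounds, pinned from DMSO at 217-fold dilution, were left on the cells for 16 h. The viability endpoint was ATP content measured by CellTiter-Glo luminescence, where falling signal reflects cytotoxicity.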
# [8] = molecular target: Cellular tumor antigen p53 (Homo sapiens) (UniProt P04637); experiment: TOX21_p53_BLA_p4_ratio: Tox21 HCT-116 p53 Agonism Beta-lactamase Assay, Ratio, Phase 4 (AID 2283601)
# How it was run: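 HCT116 cells carrying an inducible beta-lactamase reporter were plated at 4000 cells/well, rested 5 h, then exposed to compounds in DMSO (217-fold dilution) for 16 h at 37C. CCF4-AM substrate was loaded 2 h at room temperature; 460/530 nm emission ratio scored gain-of-signal versus DMSO.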
# [9] = ACEA_ER_AUC_viability: ACEA Biosciences xCELLigence Real-Time Cell Analysis on Estrogen Receptor Agonism for Viability (AID 2283782);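 also: continuous compound exposure with impedance area under curve over 80 h; hit means loss of impedance signal meaning reduced cell growth or viability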
# How it was run: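 T-47D human breast cells in phenol red-free RPMI1640 with 10% charcoal-stripped FBS were dosed with an 8-point 1:4 dilution series from 100 uM top final concentration, in duplicate. Impedance-based growth was followed for 80 h; AUC analysed versus DMSO.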
# [10] = tested on: rat Monoamine Oxidase, MAO-A, Central (MAOAC), gene 29253; experiment: NVS_ENZ_rMAOAC: NovaScreen (NVS) Enzymatic Assay for rat Monoamine Oxidase, MAO-A, Central (MAOAC) (AID 2283243);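 also: potency refers to inhibition seen as signal drop below DMSO baseline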
# How it was run: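 Rat brain tissue extract used as enzyme source in a cell-free radiometric assay, read by scintillation counting 1.5 hours after dosing. Loss of signal relative to DMSO baseline scored; primary screen at 25 uM in duplicate, actives followed up in concentration series.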
# [11] = molecular target: rat Corticotropin Releasing Factor Receptor (CRF), Crhr1 (gene 58959) (UniProt P35353); experiment: NVS_GPCR_rCRF: NovaScreen (NVS) G Protein-Coupled Receptor Assay for rat Corticotropin Releasing Factor Receptor (CRF) (AID 2283300)
# How it was run: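 Rat cortical membranes used as receptor source in a radioligand competitive displacement binding assay; scintillation read 2 h after dosing. Primary screen run in duplicate at 25 uM; loss of signal versus DMSO baseline indicates binding.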
# [12] = TOX21_TRB_BLA_Agonist_Followup_viability: Viability Assessment in the Tox21 Thyroid Hormone Receptor beta Agonism Beta-lactamase (BLA) Follow-Up Assay (AID 2283956)
# How it was run: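 TRb-bla HEK293T cells (GAL4-DBD/human TRb LBD) in 2% charcoal-stripped FBS medium were exposed 18 h at 37C to 11 concentrations in triplicate. CellTiter-Glo ATP luminescence was read after 30 min at room temperature, with bidirectional fitting against DMSO.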
# [13] = molecular target: bovine Gamma-Aminobutyric Acid Type A Receptor BDZ, alpha 1 site (GABARa1), GABRA1 (gene 780973) (UniProt P08219); experiment: NVS_LGIC_bGABARa1: NovaScreen (NVS) Ligand-Gated Ion Channel Assay for bovine Gamma-Aminobutyric Acid Type A Receptor BDZ, alpha 1 site (GABARa1) (AID 2283321)
# How it was run: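 Radioligand competition binding on bovine cortical membranes, 0.75 h, filter-based scintillation counting. Primary single concentration 25 uM in duplicate; actives rerun in concentration-response to 50 uM max. Loss of signal fitted versus DMSO.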
# [14] = TOX21_p53_BLA_p2_viability: Viability Assessment in the Tox21 HCT-116 p53 Agonism Beta-lactamase Assay, Phase 2 (AID 2283591);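 also: compound exposure lasted 16 h at 37 °C; actives lower the ATP signal meaning cytotoxicity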
# How it was run: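 HCT-116 p53-bla cells (4000/well) rested 5 h at 37C, then received compounds in DMSO (217-fold dilution) for 16 h at 37C, 5% CO2. After the CCF4 read, CellTiter-Glo was added; ATP luminescence was read after 30 min at room temperature.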
# [15] = molecular target: Cellular tumor antigen p53 (Homo sapiens) (UniProt P04637); experiment: TOX21_p53_BLA_p2_ratio: Tox21 HCT-116 p53 Agonism Beta-lactamase Assay, Ratio, Phase 2 (AID 2283592)
# How it was run: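 In this cell-based reporter format, HCT116 cells were dosed with chemicals delivered from DMSO by 217-fold dilution and incubated 16 h at 37C. Emission at 460 and 530 nm after 2 h CCF4-AM loading provided the ratio, fitted upward versus DMSO.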
# [16] = TOX21_p53_BLA_p4_viability: Viability Assessment in the Tox21 HCT-116 p53 Agonism Beta-lactamase Assay, Phase 4 (AID 2283597);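 also: hits lower the luminescence signal meaning cytotoxicity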
# How it was run: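 We seeded HCT116 p53 reporter cells at 4000/well and waited 5 h. We then added compounds in DMSO at a 217-fold dilution and incubated for 16 h. Viability was read as CellTiter-Glo luminescence after 30 min at RT.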
# [17] = CCTE_Harrill_HTTr_Viability_MCF7: CCTE's 6-hour Cell Viability Assessment for the High-Throughput Transcriptomics (HTTr) Platform, in MCF-7 cells cultured in DMEM + 10% fetal bovine serum, Harrill Lab (AID 2284010; active = hit-call score of the fitted dose curve at least 0.9, where 1 is the maximum; inactive = score below 0.9)
# How it was run: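 MCF-7 cells in DMEM + 10% FBS, 384-well, exposed 6 h to an eight-point dilution series. Membrane integrity scored by high-content imaging of propidium iodide exclusion; bidirectional fit versus DMSO.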
# [18] = CCTE_Harrill_HTTr_Apoptosis_MCF7: CCTE's 6-hour Apoptosis Assessment for the High-Throughput Transcriptomics (HTTr) Platform, in MCF-7 cells cultured in DMEM + 10% fetal bovine serum, Harrill Lab (AID 2284011; active = hit-call score of the fitted dose curve at least 0.9, where 1 is the maximum; inactive = score below 0.9)
# How it was run: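 Read-out: CellEvent Caspase 3/7 Green signal by high content imaging, gain-of-signal indicating apoptosis. MCF-7 cells, DMEM + 10% FBS, eight-point dilution series, 6 h exposure. Curves fitted bidirectionally relative to DMSO negative control.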
# [19] = CCTE_Harrill_HTTr_CellCount_MCF7: CCTE's Cell Proliferation Assessment for the High-Throughput Transcriptomics (HTTr) Platform, Harrill Lab (AID 2284012);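 also: cells exposed to compound for six hours; intended direction is loss of nuclei count meaning fewer cells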
# How it was run: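 MCF7 cells exposed 6 hours to an eight-point dilution series; Hoechst-stained nuclei counted by high-content imaging. Bidirectional curve fitting against DMSO baseline.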
# [20] = molecular target: Norway rat Vesicular Monoamine Transporter (VMAT2), neurotransmitter transporter, Slc18a2 (gene 25549) (UniProt Q01827); experiment: NVS_TR_rVMAT2: NovaScreen (NVS) Transporter Assay for Norway rat Vesicular Monoamine Transporter (VMAT2), neurotransmitter transporter (AID 2283376);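 also: actives lower the bound radioligand signal below the DMSO level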
# How it was run: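 Rat forebrain tissue preparation used in a cell-free radioligand binding format; displacement read by filter-based scintillation counting 1 hour after dosing. Primary screen in duplicate at 25 uM, actives then run in concentration series; loss of signal versus DMSO baseline.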
# [21] = molecular target: Voltage-dependent N-type calcium channel subunit alpha-1B (Rattus norvegicus) (UniProt Q02294); experiment: NVS_IC_rCaChN: NovaScreen (NVS) Ion Channel Assay for rat Calcium Channel, Type N (CaChN) (AID 2283317)
# bovine Gamma-Aminobutyric Acid Type A Receptor BDZ, alpha 1 site (GABARa1), GABRA1 (gene 780973), sequence (P08219 whole entry, looked up): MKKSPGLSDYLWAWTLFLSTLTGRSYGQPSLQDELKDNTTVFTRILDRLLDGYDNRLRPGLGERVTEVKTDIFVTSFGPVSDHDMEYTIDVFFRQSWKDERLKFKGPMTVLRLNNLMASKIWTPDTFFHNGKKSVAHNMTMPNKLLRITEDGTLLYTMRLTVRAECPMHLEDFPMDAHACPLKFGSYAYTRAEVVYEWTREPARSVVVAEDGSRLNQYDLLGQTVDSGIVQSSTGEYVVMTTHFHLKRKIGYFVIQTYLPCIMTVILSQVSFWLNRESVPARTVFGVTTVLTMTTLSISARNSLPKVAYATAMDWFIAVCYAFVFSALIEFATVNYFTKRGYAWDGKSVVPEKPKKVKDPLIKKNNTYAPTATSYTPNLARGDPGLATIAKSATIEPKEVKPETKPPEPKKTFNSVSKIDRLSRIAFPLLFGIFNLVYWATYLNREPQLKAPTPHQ
# bovine Estrogen Receptor (ER), ESR1 (gene 407238), sequence (P49884 whole entry, looked up): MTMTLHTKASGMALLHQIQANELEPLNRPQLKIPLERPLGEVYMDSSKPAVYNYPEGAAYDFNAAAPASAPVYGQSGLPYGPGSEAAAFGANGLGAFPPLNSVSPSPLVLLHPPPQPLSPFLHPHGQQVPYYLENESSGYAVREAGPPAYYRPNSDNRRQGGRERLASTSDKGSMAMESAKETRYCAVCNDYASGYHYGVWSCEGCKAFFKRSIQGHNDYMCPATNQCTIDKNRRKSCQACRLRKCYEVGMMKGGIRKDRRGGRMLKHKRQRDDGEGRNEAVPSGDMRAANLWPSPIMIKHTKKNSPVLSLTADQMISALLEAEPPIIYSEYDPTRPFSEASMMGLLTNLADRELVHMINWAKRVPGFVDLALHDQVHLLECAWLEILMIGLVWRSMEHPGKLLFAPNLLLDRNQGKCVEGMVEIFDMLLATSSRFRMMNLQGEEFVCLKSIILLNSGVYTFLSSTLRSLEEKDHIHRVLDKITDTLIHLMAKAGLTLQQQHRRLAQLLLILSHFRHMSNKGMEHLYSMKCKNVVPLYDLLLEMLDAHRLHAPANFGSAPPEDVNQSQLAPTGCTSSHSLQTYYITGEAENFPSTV
# Norway rat Vesicular Monoamine Transporter (VMAT2), neurotransmitter transporter, Slc18a2 (gene 25549), sequence (Q01827 whole entry, looked up): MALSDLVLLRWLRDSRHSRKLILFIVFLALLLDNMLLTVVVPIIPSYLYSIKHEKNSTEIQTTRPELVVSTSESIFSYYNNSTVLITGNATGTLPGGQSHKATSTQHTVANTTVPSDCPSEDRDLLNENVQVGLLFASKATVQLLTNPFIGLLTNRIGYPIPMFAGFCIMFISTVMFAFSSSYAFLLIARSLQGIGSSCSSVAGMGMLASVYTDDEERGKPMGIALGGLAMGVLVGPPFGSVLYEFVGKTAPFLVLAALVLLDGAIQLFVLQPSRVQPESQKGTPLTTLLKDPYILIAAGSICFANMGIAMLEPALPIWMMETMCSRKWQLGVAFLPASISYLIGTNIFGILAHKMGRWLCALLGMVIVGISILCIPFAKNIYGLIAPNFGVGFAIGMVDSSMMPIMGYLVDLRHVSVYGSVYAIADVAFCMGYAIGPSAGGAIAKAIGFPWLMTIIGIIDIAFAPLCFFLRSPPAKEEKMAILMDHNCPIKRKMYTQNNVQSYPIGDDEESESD
# Estrogen receptor (Homo sapiens), sequence (P03372 whole entry, looked up): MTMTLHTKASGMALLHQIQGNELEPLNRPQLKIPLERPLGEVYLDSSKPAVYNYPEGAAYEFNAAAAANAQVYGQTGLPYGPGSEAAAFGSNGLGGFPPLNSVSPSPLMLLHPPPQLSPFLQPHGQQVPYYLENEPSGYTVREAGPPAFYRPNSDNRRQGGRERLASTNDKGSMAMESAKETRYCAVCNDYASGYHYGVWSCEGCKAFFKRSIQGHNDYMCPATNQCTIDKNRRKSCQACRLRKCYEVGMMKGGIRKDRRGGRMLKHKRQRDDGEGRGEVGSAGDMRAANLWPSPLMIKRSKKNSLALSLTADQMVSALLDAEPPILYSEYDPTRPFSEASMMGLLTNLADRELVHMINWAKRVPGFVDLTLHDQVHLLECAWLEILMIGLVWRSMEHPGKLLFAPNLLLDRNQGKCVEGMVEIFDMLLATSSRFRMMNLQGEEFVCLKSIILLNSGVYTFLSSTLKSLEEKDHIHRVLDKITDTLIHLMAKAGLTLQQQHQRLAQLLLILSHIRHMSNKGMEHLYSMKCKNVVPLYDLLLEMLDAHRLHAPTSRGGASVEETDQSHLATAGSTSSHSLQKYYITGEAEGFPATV
# Cellular tumor antigen p53 (Homo sapiens), sequence (P04637 whole entry, looked up): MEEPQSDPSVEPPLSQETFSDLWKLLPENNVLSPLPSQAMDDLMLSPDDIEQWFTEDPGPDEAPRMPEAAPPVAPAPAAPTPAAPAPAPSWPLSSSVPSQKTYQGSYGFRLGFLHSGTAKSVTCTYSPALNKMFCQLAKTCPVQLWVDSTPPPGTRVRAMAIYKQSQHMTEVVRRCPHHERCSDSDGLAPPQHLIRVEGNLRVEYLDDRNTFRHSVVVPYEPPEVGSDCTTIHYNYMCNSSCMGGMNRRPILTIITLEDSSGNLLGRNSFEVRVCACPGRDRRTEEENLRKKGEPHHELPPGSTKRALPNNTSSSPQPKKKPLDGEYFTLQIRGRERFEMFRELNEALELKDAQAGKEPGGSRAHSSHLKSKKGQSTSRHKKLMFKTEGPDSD
# mouse Estrogen Receptor alpha (Era), Esr1 (gene 13982), sequence (P19785 whole entry, looked up): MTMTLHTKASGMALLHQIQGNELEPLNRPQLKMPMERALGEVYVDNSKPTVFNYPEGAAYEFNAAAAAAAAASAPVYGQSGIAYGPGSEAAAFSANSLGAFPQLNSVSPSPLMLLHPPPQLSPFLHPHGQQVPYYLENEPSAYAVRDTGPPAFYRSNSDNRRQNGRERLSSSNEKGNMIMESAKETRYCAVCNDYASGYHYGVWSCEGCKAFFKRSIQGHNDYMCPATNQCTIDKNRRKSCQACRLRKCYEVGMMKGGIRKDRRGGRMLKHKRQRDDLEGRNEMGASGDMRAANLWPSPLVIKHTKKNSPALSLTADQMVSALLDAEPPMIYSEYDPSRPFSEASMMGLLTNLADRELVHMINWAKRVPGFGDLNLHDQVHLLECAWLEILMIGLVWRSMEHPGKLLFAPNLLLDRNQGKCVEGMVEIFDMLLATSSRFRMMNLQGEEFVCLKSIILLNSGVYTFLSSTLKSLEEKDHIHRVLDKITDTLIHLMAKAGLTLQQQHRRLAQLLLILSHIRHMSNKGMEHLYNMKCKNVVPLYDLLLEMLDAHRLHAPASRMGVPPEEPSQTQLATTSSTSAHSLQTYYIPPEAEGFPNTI
# rat Corticotropin Releasing Factor Receptor (CRF), Crhr1 (gene 58959), sequence (P35353 whole entry, looked up): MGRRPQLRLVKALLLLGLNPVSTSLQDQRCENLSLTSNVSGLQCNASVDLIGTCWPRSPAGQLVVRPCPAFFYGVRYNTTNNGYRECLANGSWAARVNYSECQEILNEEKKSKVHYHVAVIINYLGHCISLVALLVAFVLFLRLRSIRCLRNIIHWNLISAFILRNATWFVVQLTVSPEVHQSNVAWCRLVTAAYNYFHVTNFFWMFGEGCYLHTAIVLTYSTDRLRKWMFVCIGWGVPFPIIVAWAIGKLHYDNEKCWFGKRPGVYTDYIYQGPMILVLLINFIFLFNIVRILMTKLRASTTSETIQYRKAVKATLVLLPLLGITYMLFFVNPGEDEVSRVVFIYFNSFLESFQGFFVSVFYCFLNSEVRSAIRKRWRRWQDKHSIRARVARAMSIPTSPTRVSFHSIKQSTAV
smiles,measurement,setting,value
COP(=O)(OC)Oc1ccc([N+](=O)[O-])cc1,outcome,[1],inactive
same,outcome,[2],inactive
same,outcome,[3],inactive
same,outcome,[4],inactive
same,outcome,[5],inactive
same,outcome,[6],inactive
same,outcome,[7],inactive
same,outcome,[8],inactive
same,outcome,[9],inactive
CCNc1nc(N)nc(Cl)n1,AC50,[10],37.6 µM (active)
same,outcome,[11],inactive
same,outcome,[12],inactive
C#C[C@]1(O)CC[C@H]2[C@@H]3CCC4=CC(=O)CC[C@@H]4[C@H]3CC[C@@]21CC,AC50,[13],2.23 µM (active)
CC(Oc1ccc(Oc2ncc(C(F)(F)F)cc2Cl)cc1)C(=O)O (configuration not stated),outcome,[1],inactive
same,outcome,[2],inactive
same,outcome,[14],inactive
same,outcome,[15],inactive
same,outcome,[4],inactive
same,outcome,[16],inactive
same,outcome,[17],inactive
same,outcome,[18],inactive
same,outcome,[19],inactive
Nc1ccc(Oc2cccc(Oc3ccc(N)cc3)c2)cc1,AC50,[10],22.7 µM (active)
same,outcome,[20],inactive
CC(=O)Nc1ccc(N=Nc2cc(C)ccc2O)cc1,AC50,[10],0.0709 µM (active)
C=CC(=O)OCCN(CC)CC,outcome,[10],inactive
NC(=O)N1c2ccccc2C=Cc2ccccc21,outcome,[13],inactive
COc1ccc(N)cc1N,outcome,[1],inactive
CCOc1ccc(NC(N)=O)cc1,AC50,[10],16.6 µM (active)
CCCCCCCCCCCCCCCCO,outcome,[10],inactive
Cc1ccc2sc3cccc(C)c3c2c1,outcome,[10],inactive
IC(I)=C(I)I,outcome,[1],inactive
same,outcome,[2],inactive
same,outcome,[14],inactive
same,AC50,[15],13.2 µM (active)
same,outcome,[4],inactive
same,outcome,[5],inactive
same,AC50,[16],12.8 µM (active)
same,AC50,[6],13.7 µM (active)
same,outcome,[7],inactive
same,AC50,[8],13.9 µM (active)
CNCc1ccc(NC(=O)c2c[nH]c3c2C(=O)CCC3)cc1,outcome,[21],inactive
same,AC50,[13],0.0626 µM (active)
OC(c1ccc(F)cc1)(c1cncnc1)c1ccccc1Cl (configuration not stated),outcome,[1],inactive
same,AC50,[2],21.2 µM (active)
same,outcome,[3],inactive
same,outcome,[15],inactive
same,outcome,[4],inactive
same,outcome,[16],inactive
same,outcome,[8],inactive
same,outcome,[17],inactive
same,outcome,[18],inactive
same,outcome,[19],inactive
COC(=O)OC,outcome,[20],inactive
CS(=O)(=O)c1ccc(C2=C(c3ccccc3)C(=O)OC2)cc1,AC50,[20],12.5 µM (active)
Clc1ccc(Nc2nnc(Cc3ccncc3)c3ccccc23)cc1,AC50,[20],7.04 µM (active)
C1CNCCN1,outcome,[20],inactive
